From PubChem BioAssay
An excerpt weighted towards active compounds, which were near 5.6% of everything screened.
CtBP-E1A inh: inhibitors of CtBP/E1A interaction | AlphaScreen GST-E1A/His-CtBP binding, 1536-well; hits give low values | hit rate 0.49% among 340,000 | activity change, % (concentration not given with the values); in the data active means activity change below about -65%; inconclusive means mostly about -30% to -63%
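AlphaScreen with 125 nM GST-E1A and 125 nM His-CtBP (5X stocks) in Tris pH 8.0, 300 mM NaCl, BSA, Tween 20, TCEP. Compounds preincubated 2 h at 37 deg C, then glutathione donor/nickel acceptor beads added for 1 h at 37 deg C in dark.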
Gal4-VP16 FLuc: Gal4-VP16 reporter inhibition counter-screen; Potency, µM (top dose mostly 53.6 µM), for inactives: at the top dose activity, negative = inhibition, most hits filed as inhibitors; Drosophila S2 Gal4-VP16 UAS-luciferase, luminescence, 20 h; hit rate 3.5% among 310,000; AID 2546;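 further: Gal4-VP16 expression switched on by copper sulfate through the metallothionein promoter; potency means the concentration at half of the fitted maximal effect; nearly all actives have a fitted effect of over 50% in size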
PKM2 activator: PKM2 (human) enzyme activation | hit rate 0.34% among 260,000 | purified PKM2, Kinase-Glo ATP luminescence, activation; response scale: 0% is enzyme alone, no compound | AID 1631 | P14618 | Potency, µM (highest dose often 57.5 µM), inactives show at the highest dose activation, actives largely listed as activators; further: potency means the concentration at half of the fitted maximal effect; nearly all actives have a fitted effect of over 55% in size
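ATP formation by purified human PK-M2, quantified via coupled luciferase luminescence after 1 h at room temperature with 0.1 mM ADP and 0.5 mM PEP final.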
Six1-Eya2 inh: inhibitors of human Six1/Eya2 interaction | hit rate 0.56% among 360,000 | AlphaScreen GST-Six1/His-Eya2 binding, biochemical; hits give low values | activity change, % (test concentration not listed) | AID 651725 | Q15475+O00167; in the data active means activity change below about -65%; inconclusive means mostly about -30% to -63%
Target sequence (O00167 whole entry, looked up): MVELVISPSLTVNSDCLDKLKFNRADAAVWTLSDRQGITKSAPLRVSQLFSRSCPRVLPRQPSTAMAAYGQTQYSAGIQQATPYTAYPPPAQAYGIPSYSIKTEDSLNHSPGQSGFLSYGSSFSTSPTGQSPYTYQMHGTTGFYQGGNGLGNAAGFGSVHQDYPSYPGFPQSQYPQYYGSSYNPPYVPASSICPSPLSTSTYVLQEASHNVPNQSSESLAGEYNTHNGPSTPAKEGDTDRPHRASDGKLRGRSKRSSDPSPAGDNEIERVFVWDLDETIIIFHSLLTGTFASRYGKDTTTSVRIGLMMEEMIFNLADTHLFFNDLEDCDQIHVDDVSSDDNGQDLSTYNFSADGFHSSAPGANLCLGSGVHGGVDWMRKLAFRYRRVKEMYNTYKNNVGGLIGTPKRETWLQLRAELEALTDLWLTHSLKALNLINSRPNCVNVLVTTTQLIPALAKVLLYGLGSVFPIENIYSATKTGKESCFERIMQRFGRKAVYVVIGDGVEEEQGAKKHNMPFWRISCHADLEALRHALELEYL
Target sequence (Q15475 whole entry, looked up): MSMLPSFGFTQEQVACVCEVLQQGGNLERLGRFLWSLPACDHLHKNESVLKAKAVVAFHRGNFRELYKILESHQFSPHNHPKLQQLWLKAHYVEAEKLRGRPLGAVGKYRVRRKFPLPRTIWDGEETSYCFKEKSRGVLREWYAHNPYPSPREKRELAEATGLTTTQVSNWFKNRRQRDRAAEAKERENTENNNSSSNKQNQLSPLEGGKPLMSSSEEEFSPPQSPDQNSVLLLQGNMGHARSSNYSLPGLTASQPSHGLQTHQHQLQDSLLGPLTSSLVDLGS
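Compounds are tested against tagged Six1 and Eya2 proteins bridged by glutathione donor and nickel acceptor beads; after a one-hour incubation at 37 °C without light, AlphaScreen emission is recorded.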
RORgamma inh: blocks mouse ROR gamma transcriptional activity; P51450; Drosophila S2 Gal4-RORgamma UAS-luciferase reporter, 20 h; Potency, µM (series often up to 53.6 µM), for the others: top-dose activity change, negative = inhibition, most hits filed as inhibitors; hit rate 5.4% among 310,000; AID 2551; further: potency means the concentration at half of the fitted maximal effect; nearly all actives have a fitted effect of over 60% in size
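Compounds are pin-transferred onto Drosophila Schneider cells expressing a copper-inducible Gal4–ROR gamma transactivation domain fusion. After 1 hr, copper sulfate is added to 700 uM final; luciferase is read 20 hr later.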
The depositor's hits bear a star; ? = inconclusive; . = no result given. Unless noted, the call rests on the fitted dose curve; in most records, active means well fitted curve in the direction sought with a large enough effect; inconclusive means small, poorly fitted or top-dose-only effect, or another doubt; inactive means no such curve, though single readings can be large; an effect the other way counts as inactive or inconclusive. On the % scale 0 is the no-effect control and ±100 the full control effect.

SMILES | CtBP-E1A inh | Gal4-VP16 FLuc | PKM2 activator | Six1-Eya2 inh | RORgamma inh
O=C(NNC(=O)c1ccccc1O)c1ccc(Br)cc1 | -5.4 | 20µM* | -3.0% | 3.5 | 11.2µM*
CC1(C)Oc2ccc3ccc(=O)oc3c2C(N2CCCCC2)C1O (stereo not drawn) | 1.7 | 8.6% | 27.0% | 1.1 | 38.6%
Cc1ccc(S(=O)(=O)Nc2nc3ccccc3nc2NCc2ccco2)cc1 | 10.8 | ? | 5.1% | -0.7 | ?
O=C(COc1ccccc1)Nc1nnc(-c2ccc(Cl)cc2)o1 | -23.3 | 5.62µM* | -1.3% | ? | 7.08µM*
C/C(=C\C(=O)c1ccccc1)Nc1ccc(Br)c(Cl)c1 | 5.6 | -1.9% | -4.1% | 4.5 | -51.6%
COc1ccc(-n2cc(CN3CCCC3)c(-c3cccc(F)c3)n2)cc1 | 19.6 | -3.0% | 2.6% | -21.0 | -14.9%
O=C(COc1ccc(S(=O)(=O)N2CCc3ccccc32)cc1Cl)NCc1ccccn1 | -10.6 | -2.4% | 15.8µM* | -5.7 | 10.6%
CN1CCC(=NNC(=O)COc2ccc(Cl)cc2)CC1 | -0.2 | 1.9% | 0.9% | -6.2 | -19.8%
Cc1ccc(S(=O)(=O)N2CCOCC2)cc1C(=O)NCCN1C(=O)S/C(=C\c2ccccc2Cl)C1=O | 1.7 | -10.4% | 0.9% | -0.9 | ?
COC(=O)c1ccc2c(=O)n(-c3ccc(OC)cc3)c(=S)[nH]c2c1 | 0.5 | 5.62µM* | -13.2% | -3.0 | 2.82µM*
COc1ccc([C@H]2CC(=O)C=C(c3ccc(OC)c(F)c3)C2)cc1 | -12.7 | . | . | -16.5 | .
Cc1nc2c(-c3ccc(Cl)cc3)c(C)[nH]n2c(=O)c1Cc1ccccc1 | -81.5* | ? | 0.9% | -76.1* | 1.41µM*
O=C(COC(=O)CCc1c[nH]c2ccccc12)NCc1ccc2c(c1)OCO2 | 3.3 | 0.5% | 5.4% | 1.1 | 0.0%
Cc1ccc(OC(=O)CCC(=O)Nc2ccc(C(N)=O)cc2)cc1 | -0.6 | . | . | 4.8 | .
CCC(=O)OCC(=O)C1(OC(=O)CC)C(C)CC2C3C(Cl)CC4=CC(=O)C=C[C@@]4(C)C3C(O)C[C@@]21C (stereo partly drawn) | . | -27.1% | . | . | 12.6µM*
C[C@H](Cc1nc2c(cnn2-c2ccccc2Cl)c(=O)[nH]1)C(F)(F)F | . | 1.2% | . | . | 0.4%
COc1cc(C(=O)NC(=S)Nc2cccc3nc(C)ccc23)cc(OC)c1OC | 1.3 | 7.3% | 1.9% | -1.5 | -24.9%
O=C(NNC(=S)NC(=O)c1cccnc1)c1ccc(Cl)cc1 | -1.5 | ? | 0.3% | -0.1 | 10µM*
COc1ccc(CC(=O)n2[nH]c(=O)ccc2=O)cc1OC | 0.0 | ? | 8.91µM* | -15.3 | ?
COc1ccc(C)cc1S(=O)(=O)NCC(c1cccnc1)N1CCc2ccccc2C1 (stereo not drawn) | -18.1 | -14.3% | 11.2µM* | -6.1 | ?
CC(=O)N1N=C(c2ccc(Br)cc2)CC1c1ccc(Br)cc1 (stereo not drawn) | 6.0 | . | . | -3.0 | .
Cc1cc(C)cc(NC(=S)NCCCO)c1 | 6.9 | -2.5% | 1.9% | 9.9 | -40.4%
CC(Cc1ccccc1)NC(=O)CN1C(=O)c2ccccc2S1(=O)=O (stereo not drawn) | 3.1 | -3.7% | -7.3% | 0.4 | -2.2%
C=CCn1c(Cc2ccccc2)n[nH]c1=S | -0.2 | ? | -10.7% | 3.9 | 7.08µM*
Cn1c(-c2c(N)n(CCc3ccccc3)c3nc4ccccc4nc23)nc2ccccc21 | 43.3 | 12.6µM* | -2.5% | 31.0 | ?
CCN(CC)S(=O)(=O)c1ccc(NC(=S)NC(=O)CC(C)C)cc1 | 15.6 | ? | 9.7% | 0.3 | ?
COc1ccc(C(=O)CN2C(=O)c3ccccc3S2(=O)=O)cc1Br | -4.1 | -16.7% | 0.0% | 3.0 | 0.0%
CC1CCN(C(c2ccccc2)c2nnnn2C(C)(C)C)CC1 (stereo not drawn) | -11.5 | 3.16µM* | -16.0% | 5.9 | ?
